Source: the supplement of paper PMC10849652
Targets with a hit are over-represented here; the source holds about 7,900 in all. About 0.6% of all pairs of compound and target were hits. A number with no mark means an inactive call.

What was measured:
Test in all cases: log2 fold change, soluble protein after heating vs DMSO (PISA); higher = thermal stabilisation; K562 cells, 10 uM, 30 min; active = over 0.2 and 3.5 SD of the protein, either way, in both replicates (recomputed)
[1] = compound: C#Cc1cccc(Nc2ncnc3cc(OCCOC)c(OCCOC)cc23)c1 [erlotinib]
In short: (§1)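 Soluble protein was quantified by TMTpro 16plex LC-MS/MS after channel sums were equalised. It was obtained as the supernatant after 21,000xg for 90 min from pooled aliquots of K562 cells (2×10^6 cells/mL, 10 μM compound, 30 min) heated for 3 min across 48°C-58°C and extracted in PBS with 0.5% NP-40 at 4°C. Thermal stability values are relative to control samples and come from duplicates. They are given as log2 fold changes.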

[2] = compound: C/C(=N\NC(=O)C1=CC(=CC=C1)S(=O)(=O)N2CCOCC2)/C3=C(C=CC(=C3)Cl)O
In short: as §1

[3] = compound: C1=CC(=C(C=C1Cl)C2=NC3=NC=CN=C3C(=N2)NC4=CC=NC=C4)F
In short: as §1

[4] = compound: C1=CC(=CC=C1C2=NC3=C(N2)C=C(C=C3)C(=O)N)OC4=CC=C(C=C4)Cl
In short: as §1

[5] = compound: C1=CC2=C(C=CC(=C2)/C=C\3/C(=O)NC(=NCC4=CC=CS4)S3)N=C1
In short: as §1

[6] = compound: C1=CC2=NC=CN=C2C=C1/C=C/3\C(=O)NC(=O)S3
In short: as §1

[7] = compound: C1=CC=C(C=C1)C2=NC(=C(N2)C3=CC=NC=C3)C4=CC(=C(C=C4)Cl)O
In short: as §1

[8] = compound: C1=CC=C2C(=C1)C3=NNC4=CC=CC(=C43)C2=O
In short: as §1

[9] = compound: C1CCN(C1)C(=O)NC2=CC=CC(=C2)NC3=NC=C(C(=N3)NCCC4=CN=CN4)Br
In short: as §1

[10] = compound: C1CN(CCC1(CC2=CC=C(C=C2)Cl)N)C3=NC=NC4=C3C=CN4
In short: as §1

[11] = compound: C1COCCN1CCN2C3=CC=CC=C3N=C2NC(=O)C4=CC(=CC=C4)[N+](=O)[O-] [IRAK-1-4 Inhibitor I]
In short: as §1

[12] = compound: C=CC(=O)N1CCC[C@@H](n2nc(-c3ccc(Oc4ccccc4)cc3)c3c(N)ncnc32)C1 [ibrutinib]
In short: as §1

[13] = compound: CC(=O)c1cnc2ccc(-c3cc(Cl)c(O)c(Cl)c3)nc2c1N[C@H]1CC[C@H](CN(C)C)CC1
In short: as §1

[14] = compound: CC(C)(C)Cn1c(N)nc2ccc(-c3[nH]c(C(C)(C)C)nc3-c3ccc(F)cc3)nc21 [ralimetinib]
In short: as §1

[15] = compound: CC(C)(O)CC(=O)NCCn1ccc2ncnc(Nc3ccc(Oc4cccc(C(F)(F)F)c4)c(Cl)c3)c21
In short: as §1

[16] = compound: CC(C)C1=C2N=C(C=C(N2N=C1)NCC3=CC=CC=C3)NCCCCCCN
In short: as §1

[17] = compound: CC(C)C[C@@H](C=O)NC(=O)[C@H](CC(C)C)NC(=O)[C@H](CC(C)C)NC(=O)OCc1ccccc1
In short: as §1

[18] = compound: CC(C)N(C[C@H]1O[C@@H](n2cnc3c(N)ncnc32)[C@H](O)[C@@H]1O)[C@H]1C[C@@H](CCc2nc3cc(C(C)(C)C)ccc3[nH]2)C1 [pinometostat]
In short: as §1

[19] = compound: CC1=C(C(CC(=O)N1)C2=CC=C(C=C2)C(F)(F)F)C(=O)NC3=C(C=C4C(=C3)C=NN4)F
In short: as §1

[20] = compound: CC1=C(C2=C(C=C1)C(=O)C3=CC=CC=C3N2CCCN)C
In short: as §1

Chain of UniProt Q96A65 (Q96A65 whole entry, looked up): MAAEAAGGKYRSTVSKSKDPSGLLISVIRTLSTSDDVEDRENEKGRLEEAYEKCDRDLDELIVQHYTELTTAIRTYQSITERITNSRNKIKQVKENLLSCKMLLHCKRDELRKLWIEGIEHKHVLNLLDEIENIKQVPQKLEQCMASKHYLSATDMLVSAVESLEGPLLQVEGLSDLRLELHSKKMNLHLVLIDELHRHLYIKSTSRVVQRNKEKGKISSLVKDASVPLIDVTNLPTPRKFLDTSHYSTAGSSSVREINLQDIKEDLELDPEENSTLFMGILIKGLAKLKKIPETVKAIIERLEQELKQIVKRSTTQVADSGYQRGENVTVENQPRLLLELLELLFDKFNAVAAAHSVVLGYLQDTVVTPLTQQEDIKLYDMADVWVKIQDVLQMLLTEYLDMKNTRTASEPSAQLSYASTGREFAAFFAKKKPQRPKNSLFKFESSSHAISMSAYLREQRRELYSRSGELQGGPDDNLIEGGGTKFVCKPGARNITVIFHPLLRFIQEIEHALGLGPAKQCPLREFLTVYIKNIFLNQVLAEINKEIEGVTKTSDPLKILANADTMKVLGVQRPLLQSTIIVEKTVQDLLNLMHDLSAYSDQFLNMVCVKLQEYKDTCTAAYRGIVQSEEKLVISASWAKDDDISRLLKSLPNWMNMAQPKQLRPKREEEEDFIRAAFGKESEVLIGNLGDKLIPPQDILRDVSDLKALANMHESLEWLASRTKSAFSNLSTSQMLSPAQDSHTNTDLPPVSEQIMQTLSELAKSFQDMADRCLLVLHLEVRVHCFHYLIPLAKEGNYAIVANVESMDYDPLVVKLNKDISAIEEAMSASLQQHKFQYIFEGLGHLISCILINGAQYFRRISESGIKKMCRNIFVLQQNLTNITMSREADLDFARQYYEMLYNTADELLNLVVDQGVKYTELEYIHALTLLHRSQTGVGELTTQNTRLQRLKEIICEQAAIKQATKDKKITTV
Chain of UniProt O43237 (O43237 whole entry, looked up): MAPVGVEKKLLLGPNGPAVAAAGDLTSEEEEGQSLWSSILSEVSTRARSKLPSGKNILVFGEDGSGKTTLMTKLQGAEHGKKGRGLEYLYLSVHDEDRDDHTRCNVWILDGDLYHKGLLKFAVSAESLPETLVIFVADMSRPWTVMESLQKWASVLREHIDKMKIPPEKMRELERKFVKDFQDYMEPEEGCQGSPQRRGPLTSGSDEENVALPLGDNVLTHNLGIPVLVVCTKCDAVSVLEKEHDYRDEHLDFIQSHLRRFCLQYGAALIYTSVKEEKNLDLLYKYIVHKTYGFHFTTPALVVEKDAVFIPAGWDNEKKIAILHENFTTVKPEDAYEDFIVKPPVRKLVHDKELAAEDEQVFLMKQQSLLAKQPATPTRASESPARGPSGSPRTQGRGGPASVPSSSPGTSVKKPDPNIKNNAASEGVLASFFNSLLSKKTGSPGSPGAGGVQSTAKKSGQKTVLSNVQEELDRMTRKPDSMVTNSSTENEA
Chain of UniProt Q13011 (Q13011 whole entry, looked up): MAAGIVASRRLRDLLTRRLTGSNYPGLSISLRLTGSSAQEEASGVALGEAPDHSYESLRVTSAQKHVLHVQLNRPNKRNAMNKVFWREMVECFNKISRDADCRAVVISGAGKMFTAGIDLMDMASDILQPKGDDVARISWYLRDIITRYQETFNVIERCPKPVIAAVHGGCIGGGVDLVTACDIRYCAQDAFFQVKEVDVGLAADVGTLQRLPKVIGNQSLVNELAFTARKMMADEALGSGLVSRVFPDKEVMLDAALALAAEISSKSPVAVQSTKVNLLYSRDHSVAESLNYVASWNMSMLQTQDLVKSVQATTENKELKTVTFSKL
Chain of UniProt Q9NV06 (Q9NV06 whole entry, looked up): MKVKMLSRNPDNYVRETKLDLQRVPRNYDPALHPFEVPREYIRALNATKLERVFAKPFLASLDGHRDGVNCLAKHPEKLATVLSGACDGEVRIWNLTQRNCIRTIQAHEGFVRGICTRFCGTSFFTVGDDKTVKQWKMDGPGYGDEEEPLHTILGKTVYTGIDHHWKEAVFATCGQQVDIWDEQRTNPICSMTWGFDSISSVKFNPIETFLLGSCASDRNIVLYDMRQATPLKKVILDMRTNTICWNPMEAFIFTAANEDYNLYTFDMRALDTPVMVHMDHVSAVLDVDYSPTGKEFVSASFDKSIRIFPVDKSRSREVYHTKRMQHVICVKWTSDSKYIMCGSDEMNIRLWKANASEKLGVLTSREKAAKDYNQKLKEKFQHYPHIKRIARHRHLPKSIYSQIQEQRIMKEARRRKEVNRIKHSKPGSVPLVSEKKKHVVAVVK
Chain of UniProt Q7Z2Z2 (Q7Z2Z2 whole entry, looked up): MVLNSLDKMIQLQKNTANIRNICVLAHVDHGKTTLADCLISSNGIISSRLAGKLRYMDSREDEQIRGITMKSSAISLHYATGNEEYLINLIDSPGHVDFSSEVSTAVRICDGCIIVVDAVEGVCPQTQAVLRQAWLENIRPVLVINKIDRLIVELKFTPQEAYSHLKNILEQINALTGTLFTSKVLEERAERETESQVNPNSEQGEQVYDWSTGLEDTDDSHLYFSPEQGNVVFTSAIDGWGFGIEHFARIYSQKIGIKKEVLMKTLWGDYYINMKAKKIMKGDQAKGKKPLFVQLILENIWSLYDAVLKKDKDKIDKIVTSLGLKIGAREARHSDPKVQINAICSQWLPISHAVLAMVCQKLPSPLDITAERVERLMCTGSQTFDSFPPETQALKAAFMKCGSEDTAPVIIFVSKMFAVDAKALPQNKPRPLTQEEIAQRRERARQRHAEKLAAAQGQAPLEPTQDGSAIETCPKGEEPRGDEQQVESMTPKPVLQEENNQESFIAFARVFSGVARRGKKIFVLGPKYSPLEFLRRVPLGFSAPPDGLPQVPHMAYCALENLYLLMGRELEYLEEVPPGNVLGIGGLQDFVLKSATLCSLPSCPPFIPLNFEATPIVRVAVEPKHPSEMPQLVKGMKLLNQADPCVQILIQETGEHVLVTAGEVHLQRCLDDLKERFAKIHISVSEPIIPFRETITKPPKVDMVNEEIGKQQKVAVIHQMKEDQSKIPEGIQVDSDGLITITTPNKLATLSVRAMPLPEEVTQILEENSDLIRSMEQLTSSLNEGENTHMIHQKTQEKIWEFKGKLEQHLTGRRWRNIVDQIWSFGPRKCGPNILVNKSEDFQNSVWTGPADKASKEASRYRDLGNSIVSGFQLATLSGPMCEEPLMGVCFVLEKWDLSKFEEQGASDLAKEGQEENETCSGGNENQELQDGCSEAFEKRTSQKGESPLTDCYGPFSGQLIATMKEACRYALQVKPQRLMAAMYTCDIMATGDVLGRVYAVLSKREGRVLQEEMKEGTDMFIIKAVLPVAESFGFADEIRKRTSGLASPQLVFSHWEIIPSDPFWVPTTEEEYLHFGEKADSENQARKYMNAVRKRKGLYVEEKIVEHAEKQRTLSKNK
Chain of UniProt Q96F86 (Q96F86 whole entry, looked up): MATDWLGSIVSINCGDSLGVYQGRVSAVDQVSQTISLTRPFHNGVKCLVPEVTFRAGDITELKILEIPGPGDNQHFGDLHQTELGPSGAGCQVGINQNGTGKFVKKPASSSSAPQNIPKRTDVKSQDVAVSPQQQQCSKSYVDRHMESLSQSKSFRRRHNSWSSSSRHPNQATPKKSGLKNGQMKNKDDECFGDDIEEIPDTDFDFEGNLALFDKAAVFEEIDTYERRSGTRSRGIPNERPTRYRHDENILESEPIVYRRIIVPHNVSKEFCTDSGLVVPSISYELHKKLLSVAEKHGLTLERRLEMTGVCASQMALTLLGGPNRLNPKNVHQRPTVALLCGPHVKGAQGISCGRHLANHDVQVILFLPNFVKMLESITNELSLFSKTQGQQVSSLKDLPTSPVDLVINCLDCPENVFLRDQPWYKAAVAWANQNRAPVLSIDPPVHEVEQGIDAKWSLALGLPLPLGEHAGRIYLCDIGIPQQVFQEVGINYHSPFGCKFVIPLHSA
Chain of UniProt P98082 (P98082 whole entry, looked up): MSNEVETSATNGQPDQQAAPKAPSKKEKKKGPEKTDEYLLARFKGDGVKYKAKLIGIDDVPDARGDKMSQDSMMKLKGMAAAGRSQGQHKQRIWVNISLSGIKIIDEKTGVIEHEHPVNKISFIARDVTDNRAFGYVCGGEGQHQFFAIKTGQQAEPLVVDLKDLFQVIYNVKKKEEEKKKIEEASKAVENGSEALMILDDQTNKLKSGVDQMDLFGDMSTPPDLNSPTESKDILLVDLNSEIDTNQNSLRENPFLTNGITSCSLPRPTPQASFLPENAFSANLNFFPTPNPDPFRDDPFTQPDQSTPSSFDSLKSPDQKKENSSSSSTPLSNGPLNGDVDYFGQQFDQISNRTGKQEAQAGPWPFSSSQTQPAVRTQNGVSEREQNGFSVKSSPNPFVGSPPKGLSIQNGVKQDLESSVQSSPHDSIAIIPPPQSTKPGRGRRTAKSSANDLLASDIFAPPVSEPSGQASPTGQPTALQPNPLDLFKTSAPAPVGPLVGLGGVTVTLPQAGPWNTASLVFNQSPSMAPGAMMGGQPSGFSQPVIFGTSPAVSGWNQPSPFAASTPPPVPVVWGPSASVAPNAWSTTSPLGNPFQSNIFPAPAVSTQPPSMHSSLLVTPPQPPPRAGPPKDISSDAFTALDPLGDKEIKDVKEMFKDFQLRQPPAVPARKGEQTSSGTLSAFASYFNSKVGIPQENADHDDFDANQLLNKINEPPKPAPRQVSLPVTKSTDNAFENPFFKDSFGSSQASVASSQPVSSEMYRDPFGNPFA
Chain of UniProt Q9BPY3 (Q9BPY3 whole entry, looked up): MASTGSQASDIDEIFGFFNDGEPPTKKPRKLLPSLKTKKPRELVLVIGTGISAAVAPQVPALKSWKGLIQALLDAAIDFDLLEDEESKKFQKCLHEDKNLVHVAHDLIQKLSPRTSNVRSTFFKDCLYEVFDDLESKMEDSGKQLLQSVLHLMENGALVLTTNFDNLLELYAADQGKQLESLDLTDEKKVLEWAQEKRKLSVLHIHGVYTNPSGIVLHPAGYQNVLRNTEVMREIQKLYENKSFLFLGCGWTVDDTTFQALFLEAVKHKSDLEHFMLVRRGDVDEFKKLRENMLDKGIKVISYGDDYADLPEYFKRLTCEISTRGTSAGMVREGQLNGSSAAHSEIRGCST

Target | log2 fold change [1] | log2 fold change [2] | log2 fold change [3] | log2 fold change [4] | log2 fold change [5] | log2 fold change [6] | log2 fold change [7] | log2 fold change [8] | log2 fold change [9] | log2 fold change [10] | log2 fold change [11] | log2 fold change [12] | log2 fold change [13] | log2 fold change [14] | log2 fold change [15] | log2 fold change [16] | log2 fold change [17] | log2 fold change [18] | log2 fold change [19] | log2 fold change [20]
FADS1, A0A0A0MR51 | 0.016 | -0.11 | -0.049 | -0.134 | 0.09 | 0.05 | 0.231 (active) | -0.008 | -0.006 | 0.002 | 0.085 | 0.015 | -0.07 | 0.017 | 0.355 (active) | -0.044 | 0.05 | 0.027 | -0.013 | 0.003
DCAF13 (UniProt Q9NV06) | -0.085 | -0.172 | -0.441 | 0.079 | -0.114 | -0.05 | -0.034 | -0.047 | 0.044 | -0.094 | -0.079 | 0.019 | 0.101 | 0.077 | 0.032 | -0.078 | 0.165 | 0.263 | 0.037 | -0.33
DYNC1LI2 (UniProt O43237) | 0.035 | -0.147 | -0.257 | -0.012 | -0.04 | -0.073 | -0.061 | 0.049 | 0.035 | -0.052 | 0.089 | 0.083 | 0.099 | 0.124 | 0.03 | -0.067 | 0.07 | 0.146 | 0.007 | 0.094
EPHX2 (UniProt P34913) | -0.01 | 0.213 | -0.008 | 0.2 | 0.09 | -0.004 | 0.038 | -0.032 | 0.123 | -0.001 | 0.044 | 0.096 | -0.024 | -0.026 | -0.018 | 0.285 (active) | 0.012 | 0.144 | 0.073 | -0.006
EDC3 (UniProt Q96F86) | -0.023 | 0.156 | 0.009 | 0.043 | -0.007 | -0.227 | -0.024 | -0.057 | -0.195 | -0.376 (active) | -0.029 | -0.082 | -0.643 (active) | 0.013 | -0.117 | -0.223 | 0.019 | 0.011 | 0.039 | -0.049
DDOST (UniProt P39656) | -0.033 | 0.003 | 0.004 | -0.014 | -0.085 | 0.014 | 0.253 (active) | 0.012 | -0.002 | -0.003 | -0.038 | -0.027 | 0.057 | 0.156 | 0.015 | -0.081 | -0.036 | 0.015 | 0.024 | -0.041
FAF2 (UniProt Q96CS3) | 0.009 | 0.078 | -0.003 | 0.02 | 0.049 | 0.03 | 0.15 | 0.009 | 0.035 | 0.004 | 0 | -0.026 | -0.034 | 0.103 | -0.029 | -0.044 | 0.03 | 0.053 | 0.008 | 0.044
CTSB (UniProt P07858) | 0.021 | -0.037 | 0.026 | 0.003 | 0.038 | 0.016 | 0.009 | -0.017 | 0.007 | 0.04 | -0.009 | 0.032 | 0.013 | -0.044 | 0.011 | -0.426 (active) | 0.037 | -0.031 | 0.042 | -0.053
EXOC4 (UniProt Q96A65) | 0.131 | 0.159 | 0.044 | -0.071 | 0.09 | 0.033 | -0.036 | -0.018 | -0.02 | -0.083 | -0.123 | -0.028 | -0.007 | 0.024 | -0.099 | -0.442 (active) | 0.04 | 0.143 | 0.035 | -0.01
EFL1 (UniProt Q7Z2Z2) | 0 | 0.051 | 0.027 | 0.002 | 0.013 | 0.002 | 0.053 | 0.043 | 0.027 | 0.013 | 0.016 | -0.019 | -0.039 | -0.004 | -0.069 | -0.103 | 0.03 | 0.005 | -0.009 | -0.058
DAB2 (UniProt P98082) | 0.107 | 0.112 | 0.01 | -0.035 | 0.037 | 0.008 | 0.002 | 0.019 | -0.156 | -0.006 | -0.009 | 0.004 | -0.093 | 0.082 | -0.119 | -0.02 | 0.138 | 0.049 | -0.031 | -0.075
ECH1 (UniProt Q13011) | -0.027 | 0.053 | 0.243 | 0 | 0.126 | -0.018 | 0.541 (active) | 0.361 (active) | -0.028 | -0.064 | 0.056 | -0.003 | -0.058 | 0.087 | -0.112 | -0.164 | -0.033 | 0.003 | 0.086 | 0.076
DSN1 (UniProt Q9H410) | 0.07 | 0.042 | -0.002 | 0.024 | -0.019 | -0.009 | -0.018 | 0.006 | 0.004 | -0.091 | -0.143 | -0.038 | -0.041 | -0.131 | -0.055 | -0.106 | 0.004 | -0.037 | -0.036 | -0.045
DCAF16 (UniProt Q9NXF7) | 0.051 | 0.042 | 0.036 | 0 | -0.034 | -0.002 | -0.001 | 0.048 | 0.039 | -0.127 | -0.04 | 0.017 | 0.039 | 0.034 | -0.052 | -0.027 | 0.018 | 0.055 | -0.047 | -0.105
FAM118B (UniProt Q9BPY3) | 0.164 | 0.098 | 0.195 | -0.084 | 0.123 | 0 | 0.044 | -0.021 | -0.045 | -0.023 | 0.039 | 0.073 | -0.118 | 0.051 | -0.199 | -0.145 | 0.065 | -0.024 | 0.014 | 0.042
CTSC (UniProt P53634) | -0.002 | 0.016 | 0.022 | -0.031 | 0.014 | 0.004 | 0.028 | 0.009 | -0.02 | 0.138 | 0.008 | 0.011 | -0.003 | -0.034 | 0.016 | -0.061 | 0.015 | -0.031 | -0.018 | -0.038
